This is a sample that favours compounds with a hit; in the whole collection about 8.1% have one here.
ELG1 DNA repair: inhibitors of ELG1-dependent DNA repair in HEK293T cells | HEK293T ELG1-luciferase reporter, luminescence, 16 h; DNA damage induced by 5-fluorouridine | Potency, µM (top dose mostly 46.1 µM), without a hit: at the highest dose activity change, negative = inhibition, hits mostly inhibitors | 2.3% of 330,000 active | AID 504467; also: % is scaled to controls: 0 for no effect and ±100 for the full control effect; nearly all actives have a fitted effect of over 55% in size
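Cells (2,000 per well) received 5-fluorouridine plus test compound or DMSO and were incubated 16 hr at 37 °C, 5% CO2. Luciferase activity was read by luminescence 30 min after ONE-Glo addition; signal suppression marked inhibition of damage-induced ELG1 function.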
KB-V1 cytotox: kills drug-selected multidrug resistant KB-V1 cells. 3.4% of 400,000 active. KB-V1 MDR cells viability, CellTiter-Glo, 72 h. Potency, µM (doses to about 46.1 µM), actives largely listed as cytotoxic; also: % is scaled to controls: 0 for no effect and ±100 for the full control effect; nearly all actives have a fitted effect of over 60% in size
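KB-V1 cells (P-gp-expressing MDR subline of KB-3-1) in phenol-red-free DMEM with 10% FBS were exposed to library compounds over a concentration series for 72 h at 37 degrees C. Viability read by CellTiter-Glo luminescence; concentration-effect curves fitted after normalization.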
SW480 rerep: induces DNA re-replication in SW480 colon adenocarcinoma cells; SW480 DNA re-replication, Hoechst DNA content imaging, 48 h; 1.8% of 340,000 active; Potency, µM (titrated, usually from 46.1 µM), without a hit: top-dose re-replication activation, usual class: activators; also: % of control where 0% means no effect; nearly all actives have a fitted effect of over 55% in size
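Hoechst fluorescence of nuclei (405 nm excitation, 500-530 nm emission) measured by plate-scanning imager after 48 hr compound exposure at 37 C; re-replication scored as increased number of nuclei with elevated intensity.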
KB-3-1 tox: KB-3-1 parental cell cytotoxicity. KB-3-1 viability, CellTiter-Glo ATP luminescence, 72 h. Potency, µM (series often up to 46.1 µM), actives largely listed as cytotoxic. 1.4% of 400,000 active; also: % is scaled to controls: 0 for no effect and ±100 for the full control effect; nearly all actives have a fitted effect of over 60% in size
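Cytotoxicity in the drug-sensitive parental line KB-3-1 was scored as loss of CellTiter-Glo luminescence following 72 h incubation with compound. Values come from curve fitting of normalized concentration-response data.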
MCF10A rerep: DNA re-replication induction in MCF 10a cells; 2.9% of 350,000 active; MCF 10A DNA re-replication, Hoechst nuclear intensity, 48 h; Potency, µM (series often up to 46.1 µM), inactives show at the top dose activity, positive = re-replication, actives largely listed as activators; also: % of control where 0% means no effect; nearly all actives have a fitted effect of over 50% in size
* marks the source's active call; other numbers are inactive results; [ ] = another dose, or the depositor's remark. Calls follow the shape of the dose curve; as a rule, active = well fitted curve in the direction sought with a large enough effect; inconclusive = small, poorly fitted or top-dose-only effect, or another doubt; inactive = no such curve, though single readings can be large; an effect the other way counts as inactive or inconclusive. Potency is read from the fitted curve at half-maximal effect.

What do the screens show for `CSc1nc(NCCOC(C)=O)c(C#N)c(-c2ccc(C(C)(C)C)cc2)n1`?
KB-V1 cytotox: inactive; KB-3-1 tox: inactive

What do the screens show for `O=C(NCc1cccnc1)C1C2C=CC(C2)C1C(=O)Nc1cccc(C(F)(F)F)c1` (stereo not drawn)?
KB-V1 cytotox: inactive; KB-3-1 tox: inactive

What do the screens show for `CC1(C)Oc2ccc3ccc(=O)oc3c2/C(=C/Nc2cccc(O)c2)C1=O`?
ELG1 DNA repair: inconclusive; KB-V1 cytotox: inconclusive; SW480 rerep: inconclusive; KB-3-1 tox: inactive; MCF10A rerep: 11.6µM*

Results for Cc1ccc([C@@H]2C[C@H]3[C@@H](CN2S(=O)(=O)c2ccc(C)cc2)C(=O)C[C@@H](c2ccccc2F)N3S(=O)(=O)c2ccc(C)cc2)cc1 ?
KB-V1 cytotox: inactive; KB-3-1 tox: inactive

What do the screens show for `Cc1ccc2cc(-c3noc(C(C)(C)C)n3)c(=O)[nH]c2c1`?
ELG1 DNA repair: 28.8%; KB-V1 cytotox: 18.4µM*; SW480 rerep: 0.6%; KB-3-1 tox: inactive; MCF10A rerep: 7.2%

Results for COc1ccc(Nc2nc(N3CCCC3)c3ccccc3n2)cc1 ?
ELG1 DNA repair: 9.2µM*; KB-V1 cytotox: inconclusive; SW480 rerep: -1.5%; KB-3-1 tox: inconclusive; MCF10A rerep: inconclusive

What do the screens show for `CCOC(=O)c1ccccc1NC(=O)C1CCN(c2ncnc3sc(C)c(C)c23)CC1`?
ELG1 DNA repair: inconclusive; KB-V1 cytotox: 23.1µM*; SW480 rerep: -10.1%; KB-3-1 tox: inconclusive; MCF10A rerep: inconclusive

How did O=C(CN(c1cccc([N+](=O)[O-])c1)S(=O)(=O)c1ccccc1)NCc1ccccc1 do in these assays?
ELG1 DNA repair: inconclusive; KB-V1 cytotox: 5.8µM*; SW480 rerep: -2.4%; KB-3-1 tox: inactive; MCF10A rerep: 14.0%

How did CCOc1ccc2nc(NC(=O)Cn3[nH]c(=O)c4ccccc4c3=O)sc2c1 do in these assays?
ELG1 DNA repair: inconclusive; KB-V1 cytotox: inactive; SW480 rerep: 122.8%; KB-3-1 tox: inconclusive; MCF10A rerep: 20.6µM*

What do the screens show for `COc1ccc(-c2cccc(NS(=O)(=O)c3cccc([N+](=O)[O-])c3)c2)nn1`?
ELG1 DNA repair: 1.2%; KB-V1 cytotox: inactive; SW480 rerep: inconclusive; KB-3-1 tox: inactive; MCF10A rerep: -17.4%

What do the screens show for `CCn1cc(C(=O)NCCc2ccccc2)c(=O)c2cc(S(=O)(=O)N3CCc4ccccc4C3)ccc21`?
KB-V1 cytotox: inactive; KB-3-1 tox: inactive

How did COC(=O)c1[nH]c2cc(OC)ccc2c1NC(=O)CN1CCOCC1 do in these assays?
ELG1 DNA repair: -22.6%

How did CC(C)c1nc(SCC(=O)c2ccc(F)cc2)c2ccccc2n1 do in these assays?
ELG1 DNA repair: inconclusive; KB-V1 cytotox: inactive; SW480 rerep: inconclusive; KB-3-1 tox: inactive; MCF10A rerep: 3.26µM*

How did COc1ccc(/C=C/C(=O)Nc2ccc3c(c2)CCC3)cc1OC do in these assays?
ELG1 DNA repair: -19.3%; KB-V1 cytotox: 20.6µM*; SW480 rerep: -82.3%; KB-3-1 tox: inactive; MCF10A rerep: 23.8%

How did Cc1cc(OCC(=O)NCCCN2CCCC2=O)c2c(C)c(C)c(=O)oc2c1 do in these assays?
ELG1 DNA repair: 14.6%; KB-V1 cytotox: inconclusive; SW480 rerep: -0.4%; KB-3-1 tox: inactive; MCF10A rerep: 1.3%

Results for COc1ccccc1NC(=O)COc1ccc(C(=O)NCc2ccccc2)cc1OC ?
ELG1 DNA repair: 25.9µM*; KB-V1 cytotox: inactive; SW480 rerep: 3.0%; KB-3-1 tox: inconclusive; MCF10A rerep: 25.1%

How did Cc1nn(Cc2cccc(C(=O)NC(C)c3ccc(C(C)(C)C)cc3)c2)c(C)c1[N+](=O)[O-] (stereo not drawn) do in these assays?
ELG1 DNA repair: inconclusive; KB-V1 cytotox: 6.51µM*; SW480 rerep: 9.9%; KB-3-1 tox: inconclusive; MCF10A rerep: inconclusive

How did OCCC1CN(CCCc2ccccc2)CCN1Cc1ccccc1 (stereo not drawn) do in these assays?
ELG1 DNA repair: -14.8%; KB-V1 cytotox: inactive; SW480 rerep: -14.0%; KB-3-1 tox: inactive; MCF10A rerep: -9.5%

What do the screens show for `Cc1cc(C(=O)OCC(=O)N2CCN(c3ccccc3)CC2)c2ccccc2n1`?
ELG1 DNA repair: inconclusive; KB-V1 cytotox: inactive; SW480 rerep: 0.8%; KB-3-1 tox: inactive; MCF10A rerep: -3.5%

What do the screens show for `CC(=O)Nn1c(COc2ccccc2C)nc2ccccc2c1=O`?
ELG1 DNA repair: 16.1%; KB-V1 cytotox: inactive; SW480 rerep: -6.3%; KB-3-1 tox: inactive; MCF10A rerep: 1.9%

How did Cc1ccc(S(=O)(=O)Nc2ccc(N=Nc3ccc(O)cc3)cc2)cc1 do in these assays?
ELG1 DNA repair: inconclusive; KB-V1 cytotox: inactive; SW480 rerep: -0.3%; KB-3-1 tox: inactive; MCF10A rerep: -4.1%

How did O=C(COC(=O)c1ccccn1)Nc1ccc(S(=O)(=O)N2CCOCC2)cc1 do in these assays?
ELG1 DNA repair: 3.2%; KB-V1 cytotox: inactive; SW480 rerep: 0.0%; KB-3-1 tox: inactive; MCF10A rerep: 1.1%

Results for Cc1cc(C)n(-c2nc(SCCN(C)C)c3c4c(sc3n2)COC(C)(C)C4)n1 ?
ELG1 DNA repair: 18.4µM*; KB-V1 cytotox: inconclusive; SW480 rerep: inconclusive; KB-3-1 tox: inactive; MCF10A rerep: inconclusive

Results for O=C(CN1C(=O)COc2ccccc21)NCCCN1CCOCC1 ?
ELG1 DNA repair: 14.5%; KB-V1 cytotox: inconclusive; SW480 rerep: 2.7%; KB-3-1 tox: inactive; MCF10A rerep: -1.2%

What do the screens show for `O=c1c2ccccc2nc(N/N=C/c2c(O)ccc3ccccc23)n1O`?
ELG1 DNA repair: inconclusive; KB-V1 cytotox: inactive; SW480 rerep: inconclusive; KB-3-1 tox: inconclusive; MCF10A rerep: 3.26µM*

Results for COc1c(/C=N/NC(=O)[C@H]2C[C@@H]2c2ccccc2)c(CCN(C)C(C)=O)cc2c1OCO2 ?
ELG1 DNA repair: 13µM*; KB-V1 cytotox: inactive; SW480 rerep: -3.7%[9.22 µM]; KB-3-1 tox: inactive; MCF10A rerep: 5.4%

What do the screens show for `COC(=O)CSC1=C(C#N)C(c2ccc(C)o2)CC(=O)N1` (stereo not drawn)?
ELG1 DNA repair: -4.2%; KB-V1 cytotox: inconclusive; SW480 rerep: 5.8µM*; KB-3-1 tox: 18.4µM*; MCF10A rerep: inconclusive

How did CC(CC(=O)Nc1ccc(Cl)c(S(=O)(=O)N2CCOCC2)c1)c1ccccc1 (stereo not drawn) do in these assays?
ELG1 DNA repair: 8.2µM*; KB-V1 cytotox: 2.06µM*; SW480 rerep: 13.6%; KB-3-1 tox: 4.61µM*; MCF10A rerep: inconclusive

How did COc1ccccc1S(=O)(=O)Cc1ccc(C(=O)N2CCN(c3ccc(C)cc3)C(C)C2)o1 (stereo not drawn) do in these assays?
ELG1 DNA repair: 20.6µM*; KB-V1 cytotox: inconclusive; SW480 rerep: inconclusive; KB-3-1 tox: inconclusive; MCF10A rerep: 23.8%

Results for O=C(NC(NC(=S)Nc1c(Cl)cccc1Cl)C(Cl)(Cl)Cl)c1cccc([N+](=O)[O-])c1 (stereo not drawn) ?
ELG1 DNA repair: inconclusive; KB-V1 cytotox: inconclusive; SW480 rerep: inconclusive; KB-3-1 tox: inconclusive; MCF10A rerep: 6.51µM*
